Records with an inconclusive call do not appear. The source made the active and inactive calls. Unless noted, calls come from the whole dose curve; as a rule, active = well fitted curve in either direction with a large enough effect (not every such curve was filed as active); inconclusive = small, poorly fitted or top-dose-only effect, or another doubt; inactive = flat fitted curve, though single readings scatter.
Legend:
[1] = target: Lysosomal acid glucosylceramidase (Homo sapiens) (UniProt P04062); test: Glucocerebrosidase-p2 (AID 348; in the data active = potency below about 10 µM; note: potency is the fitted concentration of half-maximal effect); conditions: purified GBA, blue fluorogenic substrate, 40 min
Procedure, shortened: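 Normal human glucocerebrosidase (0.2 nM) with blue fluorogenic substrate (80 uM final) in citrate/phosphate pH 5.9 with 10mM sodium taurocholate, 0.01% tween-20; 40 min RT, NaOH/glycine stop; fluorescence Ex 365/Em 440; AC50 from a titration from 0.6 nM upwards.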

[2] = AP1 Signaling Pathway (AID 357); conditions: ME-180 AP-1-bla reporter, EGF-induced, beta-lactamase ratio, 5 h; at 7.69 µM (top of the series) unless noted;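 note: ME-180 reporter cells stimulated with EGF at its EC50 level; % is set by controls: 0 for no effect and ±100 for the full control effect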
Procedure, shortened: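 Beta-lactamase reporter under AP-1 response element, ME-180 background. Stimulus: EC50 EGF. Compound exposure 5 h, 37 °C. Detection: CCF4, 2.5 h RT, 460/530 nm. Values: AC50 from titration.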

[3] = target: Cytochrome P450 1A2 (Homo sapiens) (UniProt P05177); test: p450-cyp1a2 (AID 410; calls by dose curve; note: potency is the fitted concentration of half-maximal effect;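 for activity change, negative = inhibition: -100% = full effect of reference inhibitor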); conditions: recombinant CYP1A2, luciferin-ME demethylation, luminescence; series mostly up to 11.4 µM
Procedure, shortened: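 Luminescent demethylation readout: Luciferin-ME (100uM, equal to Km) turned over by 20nM CYP1A2 for 60 min at room temperature after NADPH regeneration addition, following 10 min compound preincubation. Normalization used 57 uM furafylline as full inhibition.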

[4] = NFAT Signaling Pathway (AID 444); conditions: Jurkat NFAT-bla M1, carbachol, beta-lactamase ratio, 5 h; at 7.69 µM (top of the series) unless noted;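 note: carbachol stimulus at about its EC50 of 1 µM final; % is set by controls: 0 for no effect and ±100 for the full control effect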
Procedure, shortened: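 Jurkat cells with NFAT-driven β-lactamase reporter and co-expressed M1 receptor, stimulated with carbachol (final 1 uM, ~EC50), compound titration, 5 h at 37 °C. CCF4 loaded 1 h at RT; 460/530 nm ratio gave %activity and AC50.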

[5] = Stat Signaling Pathway (AID 446); conditions: ME-180 SIE beta-lactamase reporter, IL-6 stimulated, 5 h; at 7.69 µM (top of the series) unless noted;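 note: ME-180 cervical cancer cells given 40 pM IL-6 alongside compound; SIE-controlled beta-lactamase reporter measured as 460/530 nm FRET emission ratio; % is set by controls: 0 for no effect and ±100 for the full control effect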
Procedure, shortened: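 Overnight-plated ME-180 cells bearing a STAT Inducible Element beta-lactamase reporter; 5 h co-exposure to compound and 40 pM IL-6; values normalized to 300 pM IL-6 and 125 nM JAK inhibitor controls.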

[6] = target: Glucocorticoid receptor (Homo sapiens) (UniProt P04150); test: GR-GFP Redistribution (AID 450;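 active = compounds whose dose series gives a full or clear partial fitted curve of increased nuclear translocation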; note: potency is the fitted concentration of half-maximal effect); conditions: U2OS GR-GFP nuclear translocation, laser cytometry, 2 h
[7] = target: Glucocorticoid receptor (Homo sapiens) (UniProt P04150); test: GR-EFC Redistribution (AID 451; calls by dose curve; note: potency is the fitted concentration of half-maximal effect); conditions: CHO-K1 GR-EFC translocation, beta-gal luminescence, 2 h
Procedure, shortened: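 CHO-K1 cells expressing nuclear EA and GR-ED fragments of b-gal; compounds titrated up to 46 uM final, 2 h at 37 C. GR nuclear translocation read as complemented b-gal luminescence after 1 h RT detection.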

[8] = target: Mitogen-activated protein kinase 10 (Mus musculus) (UniProt Q61831); test: JNK3 AlphaScreen Assay (AID 530); conditions: JNK3 lysate, c-Jun phosphorylation; series mostly up to 11.4 µM;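 note: kinase came from lysate of stimulated human HepG2 cells; signal reports phosphorylation of biotinylated GST-cJun 1-79 at Ser73 with 10 µM ATP; % is set by controls: 0 for no effect and ±100 for the full control effect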
Procedure, shortened: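 Activity was read by AlphaScreen after JNK3-containing HepG2 lysate (cytokine pre-activated) phosphorylated biotinylated GST-cJun with 10 uM ATP at room temperature. Phospho-Ser73 cJun antibody with Protein-A acceptor beads provided detection.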

[9] = target: 3',5'-cyclic-AMP phosphodiesterase 4B (Homo sapiens) (UniProt Q07343); test: qHTS Assay for Inhibitors of PDE-IV (AID 607; active = well fitted activation curve with a large enough effect in the main read-out, with a control signal flat, not every such curve was filed as active; note: % of control where 0% means no effect); conditions: HEK293 ACTOne CNG channel cells, membrane potential fluorescence; series mostly up to 22.9 µM
Procedure, shortened: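 Live HEK293 cells with a modified cyclic nucleotide-gated (CNG) channel report intracellular cAMP via membrane-potential dye fluorescence (ex 535/em 590 nm). Endogenous PDE-IV was targeted. Compounds were tested at up to 22.9 uM final; RO 20-1724 100 uM served as control.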

[10] = target: Cytochrome P450 2C19 (Homo sapiens) (UniProt P33261); test: qHTS Assay for Inhibitors and Substrates of Cytochrome P450 2C19 (AID 899; active = well fitted inhibition curve with a large enough effect; note: nearly all actives have a fitted effect of over 60% in size; note: potency is the fitted concentration of half-maximal effect); conditions: recombinant CYP2C19, luciferin-H EGE luminescence; series mostly up to 11.4 µM
Procedure, shortened: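 Signal comes from luciferase acting on luciferin released by CYP2C19-mediated hydroxylation of Luciferin-H EGE, 10uM (KM). Assay mix: 5nM enzyme, 50mM KPO4; 60 min at 37C with NADPH regeneration. Data normalized against 57uM ketoconazole.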

[11] = target: Cytochrome P450 2C9 (Homo sapiens) (UniProt P11712); test: qHTS Assay for Inhibitors and Substrates of Cytochrome P450 2C9 (AID 883; active = well fitted inhibition curve with a large enough effect; note: potency is the fitted concentration of half-maximal effect; nearly all actives have a fitted effect of over 60% in size); conditions: recombinant CYP2C9, luciferin-H luminescence, 60 min; series mostly up to 11.4 µM
Procedure, shortened: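 Signal: luciferase luminescence reporting luciferin produced by CYP2C9. Conditions: 10nM enzyme, Luciferin-H 100uM at KM, 25mM KPO4, 37C, 60 min NADPH-driven reaction. Reference: 57uM sulphaphenazole as 100% inhibition.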

[12] = qHTS Assay for Identification of Small Molecule Agonists for Hypoxia Response Element Signaling Pathway (AID 914; active = well fitted activation curve with a large enough effect in the signal ratio, with a control signal flat, not every such curve was filed as active; the % refers to the signal ratio; note: % of control where 0% means no effect); conditions: ME-180 (cervical carcinoma) HRE-bla reporter, beta-lactamase ratio, CoCl2, 17 h; activation: active compounds read high
Procedure, shortened: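 AC50 values come from titration-series %Activity, taken as the 460/530nm ratio of CCF4 fluorescence (excitation 405nm). CellSensor HRE-bla ME-180 cells were treated 17 hours at 37 C with compound plus an EC50 level of CoCl2.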

Sequence of 3',5'-cyclic-AMP phosphodiesterase 4B (Homo sapiens) (Q07343 whole entry, looked up): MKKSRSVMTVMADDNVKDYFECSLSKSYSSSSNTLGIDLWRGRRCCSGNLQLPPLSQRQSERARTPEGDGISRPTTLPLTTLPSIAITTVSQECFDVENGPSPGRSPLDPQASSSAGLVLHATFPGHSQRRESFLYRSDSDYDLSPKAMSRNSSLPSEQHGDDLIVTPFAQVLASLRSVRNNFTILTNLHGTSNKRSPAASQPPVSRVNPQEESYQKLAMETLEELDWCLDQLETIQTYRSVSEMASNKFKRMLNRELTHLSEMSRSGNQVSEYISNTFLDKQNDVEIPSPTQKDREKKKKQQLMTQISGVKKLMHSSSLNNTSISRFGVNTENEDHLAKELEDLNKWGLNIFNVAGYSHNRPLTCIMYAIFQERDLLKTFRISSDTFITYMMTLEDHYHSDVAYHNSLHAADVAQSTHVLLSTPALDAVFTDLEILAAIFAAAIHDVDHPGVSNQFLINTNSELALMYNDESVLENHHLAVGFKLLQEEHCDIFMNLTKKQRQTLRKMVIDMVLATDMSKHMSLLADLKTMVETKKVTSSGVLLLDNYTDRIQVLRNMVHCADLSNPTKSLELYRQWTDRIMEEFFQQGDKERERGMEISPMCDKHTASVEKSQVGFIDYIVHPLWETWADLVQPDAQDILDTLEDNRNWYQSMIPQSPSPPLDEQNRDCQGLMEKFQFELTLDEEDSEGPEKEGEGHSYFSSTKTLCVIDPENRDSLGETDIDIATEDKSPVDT
Sequence of Glucocorticoid receptor (Homo sapiens) (P04150 whole entry, looked up, the tested form may be a part): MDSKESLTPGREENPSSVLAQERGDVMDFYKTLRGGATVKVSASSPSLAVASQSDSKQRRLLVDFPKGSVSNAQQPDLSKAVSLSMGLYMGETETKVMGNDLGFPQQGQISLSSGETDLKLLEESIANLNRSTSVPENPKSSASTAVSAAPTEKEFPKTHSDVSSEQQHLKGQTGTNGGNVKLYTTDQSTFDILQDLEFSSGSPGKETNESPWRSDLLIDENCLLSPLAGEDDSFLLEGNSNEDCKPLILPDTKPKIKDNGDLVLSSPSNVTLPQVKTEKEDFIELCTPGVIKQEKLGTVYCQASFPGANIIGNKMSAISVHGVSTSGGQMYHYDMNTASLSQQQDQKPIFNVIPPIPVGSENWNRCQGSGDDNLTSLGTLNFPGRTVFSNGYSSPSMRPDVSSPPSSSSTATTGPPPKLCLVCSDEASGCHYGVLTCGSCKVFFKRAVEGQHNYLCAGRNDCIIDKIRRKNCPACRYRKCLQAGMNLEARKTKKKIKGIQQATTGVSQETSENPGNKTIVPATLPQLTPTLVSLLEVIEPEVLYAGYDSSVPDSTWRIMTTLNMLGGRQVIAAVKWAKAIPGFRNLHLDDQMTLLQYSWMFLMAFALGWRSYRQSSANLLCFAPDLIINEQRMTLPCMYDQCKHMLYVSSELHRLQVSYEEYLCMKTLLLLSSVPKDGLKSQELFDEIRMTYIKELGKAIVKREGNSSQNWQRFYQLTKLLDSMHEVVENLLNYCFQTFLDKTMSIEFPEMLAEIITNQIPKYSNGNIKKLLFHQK
Sequence of Lysosomal acid glucosylceramidase (Homo sapiens) (P04062 whole entry, looked up): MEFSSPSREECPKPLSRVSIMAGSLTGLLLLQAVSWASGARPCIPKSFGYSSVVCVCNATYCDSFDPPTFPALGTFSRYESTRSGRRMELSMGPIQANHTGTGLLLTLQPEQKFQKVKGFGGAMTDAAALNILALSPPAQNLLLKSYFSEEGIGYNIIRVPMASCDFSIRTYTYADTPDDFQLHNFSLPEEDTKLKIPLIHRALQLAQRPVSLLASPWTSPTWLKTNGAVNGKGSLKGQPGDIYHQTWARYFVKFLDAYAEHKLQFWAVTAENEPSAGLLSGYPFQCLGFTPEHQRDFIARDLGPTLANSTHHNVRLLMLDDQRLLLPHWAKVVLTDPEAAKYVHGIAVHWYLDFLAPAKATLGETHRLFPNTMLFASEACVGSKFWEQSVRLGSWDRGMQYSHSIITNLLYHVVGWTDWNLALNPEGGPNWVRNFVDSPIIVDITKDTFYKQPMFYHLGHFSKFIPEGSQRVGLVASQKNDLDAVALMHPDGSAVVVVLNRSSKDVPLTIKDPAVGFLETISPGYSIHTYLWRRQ
Sequence of Cytochrome P450 2C19 (Homo sapiens) (P33261 whole entry, looked up): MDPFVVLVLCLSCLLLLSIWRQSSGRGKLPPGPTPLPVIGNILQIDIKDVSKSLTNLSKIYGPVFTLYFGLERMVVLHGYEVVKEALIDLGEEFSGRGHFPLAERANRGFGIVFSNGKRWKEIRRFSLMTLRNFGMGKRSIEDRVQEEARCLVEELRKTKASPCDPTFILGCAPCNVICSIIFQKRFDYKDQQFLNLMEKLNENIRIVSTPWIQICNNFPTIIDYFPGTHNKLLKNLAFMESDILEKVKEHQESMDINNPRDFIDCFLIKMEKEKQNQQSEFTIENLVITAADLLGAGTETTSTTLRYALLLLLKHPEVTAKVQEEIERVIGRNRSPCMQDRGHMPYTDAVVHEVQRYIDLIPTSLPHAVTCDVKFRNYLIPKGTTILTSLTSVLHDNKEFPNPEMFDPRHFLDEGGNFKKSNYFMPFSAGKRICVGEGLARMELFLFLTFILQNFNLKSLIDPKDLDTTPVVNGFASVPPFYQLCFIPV
Sequence of Cytochrome P450 1A2 (Homo sapiens) (P05177 whole entry, looked up): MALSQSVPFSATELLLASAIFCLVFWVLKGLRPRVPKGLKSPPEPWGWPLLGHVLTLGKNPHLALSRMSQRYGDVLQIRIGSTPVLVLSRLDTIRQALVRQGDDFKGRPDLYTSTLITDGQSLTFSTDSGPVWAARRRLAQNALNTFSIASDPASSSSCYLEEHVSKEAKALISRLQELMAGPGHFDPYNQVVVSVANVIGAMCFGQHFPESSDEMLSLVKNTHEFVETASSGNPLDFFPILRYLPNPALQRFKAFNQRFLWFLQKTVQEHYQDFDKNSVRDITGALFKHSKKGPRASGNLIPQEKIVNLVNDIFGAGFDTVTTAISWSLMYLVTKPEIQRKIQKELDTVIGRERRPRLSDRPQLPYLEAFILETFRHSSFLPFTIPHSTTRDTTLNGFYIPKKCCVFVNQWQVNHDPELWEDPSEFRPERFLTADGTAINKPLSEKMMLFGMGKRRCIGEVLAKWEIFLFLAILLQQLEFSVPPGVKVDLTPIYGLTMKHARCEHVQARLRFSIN
Sequence of Cytochrome P450 2C9 (Homo sapiens) (P11712 whole entry, looked up): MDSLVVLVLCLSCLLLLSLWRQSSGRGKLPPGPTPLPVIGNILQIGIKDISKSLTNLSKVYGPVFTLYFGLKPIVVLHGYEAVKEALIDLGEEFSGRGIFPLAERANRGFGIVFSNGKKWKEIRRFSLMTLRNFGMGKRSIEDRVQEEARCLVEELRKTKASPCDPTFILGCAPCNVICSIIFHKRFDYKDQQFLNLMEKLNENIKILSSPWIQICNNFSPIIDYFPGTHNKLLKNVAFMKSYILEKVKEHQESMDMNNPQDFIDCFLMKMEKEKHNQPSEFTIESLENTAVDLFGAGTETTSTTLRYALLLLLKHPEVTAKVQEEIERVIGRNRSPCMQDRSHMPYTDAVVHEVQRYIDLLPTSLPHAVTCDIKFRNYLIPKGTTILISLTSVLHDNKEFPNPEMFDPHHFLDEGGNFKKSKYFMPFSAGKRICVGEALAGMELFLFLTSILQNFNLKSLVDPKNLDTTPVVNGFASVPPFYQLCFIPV

CN(C)CCNc1ccccn1
inactive: Potency [1] > 11.4 µM | activity change, negative = inhibition [2] -8.09% | Potency [3] | activity change, negative = inhibition [4] 12.6% | activity, negative = inhibition [5] 3.69% | Potency [6] > 46 µM | Potency [7] > 9.22 µM | Potency [8] | Potency [9] | Potency [10]

N=C(N)SCCCN
inactive: Potency [1] > 11.4 µM | activity change, negative = inhibition [2] 2.32% | activity change, negative = inhibition [4] 3.8% | activity, negative = inhibition [5] 5.52% | Potency [6] > 46 µM | Potency [7] > 9.22 µM | Potency [8] | Potency [9] | Potency [10]
active: Potency [3] 6.31 µM

Cn1c([N+](=O)[O-])cnc1CN1CCN(CCO)CC1
inactive: Potency [1] > 11.4 µM | activity change, negative = inhibition [2] 11% | activity change, negative = inhibition [3] 9.2% [at 2.29 µM] | activity change, negative = inhibition [4] 2.86% | activity, negative = inhibition [5] 10.3% | Potency [6] > 46 µM | Potency [7] > 9.22 µM | Potency [8] | Potency [9] | Potency [10]

c1cncc(CNc2ncn[nH]2)c1
inactive: Potency [1] > 11.4 µM | activity change, negative = inhibition [2] 12.7% | Potency [3] | activity change, negative = inhibition [4] 15.3% | activity, negative = inhibition [5] -1.59% | Potency [6] > 46 µM | Potency [7] > 9.22 µM | Potency [8] | Potency [9] | Potency [10]

Cn1c(=O)c2c(nc(NCCNc3nc4c(c(=O)n(C)c(=O)n4C)n3C)n2C)n(C)c1=O
inactive: Potency [1] > 11.4 µM | activity change, negative = inhibition [2] 4.17% | Potency [3] | activity change, negative = inhibition [4] 8.54% | activity, negative = inhibition [5] 14.6% | Potency [6] > 46 µM | Potency [7] > 9.22 µM | Potency [8] | Potency [9] | Potency [10]

Cn1c(=O)c2c(nc(Cc3ccccc3)n2CC(=O)O)n(C)c1=O
inactive: Potency [1] > 11.4 µM | activity change, negative = inhibition [2] 6.03% | activity change, negative = inhibition [3] -13.2% [at 2.29 µM] | activity change, negative = inhibition [4] 0.0397% | activity, negative = inhibition [5] 10.4% | Potency [6] > 46 µM | Potency [7] > 9.22 µM | Potency [8] | Potency [9] | Potency [10]

N=C(N)CCNC(=O)[C@@H]1CCC(N)=N1
inactive: Potency [1] > 11.4 µM | activity change, negative = inhibition [2] 4.22% | activity change, negative = inhibition [3] -3.4% [at 2.29 µM] | activity change, negative = inhibition [4] 3.47% | activity, negative = inhibition [5] 1.16% | Potency [6] > 46 µM | Potency [7] > 9.22 µM | Potency [8] | Potency [9] | Potency [10]

O=C(O)CC1(CC(=O)O)Nc2ccccc2SC1=O
inactive: Potency [1] > 11.4 µM | activity change, negative = inhibition [2] -1.59% | activity change, negative = inhibition [3] 2% [at 2.29 µM] | activity change, negative = inhibition [4] 5.68% | activity, negative = inhibition [5] 2.07% | Potency [6] > 46 µM | Potency [7] > 9.22 µM | Potency [8] | Potency [9] | Potency [10]

O=c1cnc2cnc(Oc3ccccc3)nc2n1CCc1ccccc1
active: Potency [3] 3.16 µM | Potency [11] 3.16 µM | Potency [10] 6.31 µM
inactive: Potency [1] > 11.4 µM | activity change, negative = inhibition [2] 6.02% | activity change, negative = inhibition [4] -28.7% | activity, negative = inhibition [5] -4.75% | Potency [6] > 9.22 µM | Potency [7] > 46 µM | Potency [8]

C[C@@](N)(/C=C\c1ccccc1)C(=O)O
inactive: Potency [1] > 11.4 µM | activity change, negative = inhibition [2] -1.95% | Potency [3] | activity change, negative = inhibition [4] 12% | activity, negative = inhibition [5] -3.44% | Potency [6] > 46 µM | Potency [7] > 9.22 µM | Potency [8] | Potency [9] | activation [12] -2.86%

O[C@@H](COc1cccc2ccccc12)CN1CCOCC1
inactive: Potency [1] > 11.4 µM | activity change, negative = inhibition [2] 3.83% | activity change, negative = inhibition [4] 4.33% | activity, negative = inhibition [5] 3.7% | Potency [6] > 46 µM | Potency [7] > 9.22 µM | Potency [8] | Potency [9] | activation [12] 3.28%
active: Potency [3] 3.98 µM

O=C1c2ccccc2-c2ccc(NC(=O)[C@H]3CCCC[C@@H]3C(=O)O)cc21
inactive: Potency [1] > 11.4 µM | activity change, negative = inhibition [2] 9.83% | activity change, negative = inhibition [4] 13.7% | activity, negative = inhibition [5] 1.55% | Potency [6] > 46 µM | Potency [7] > 9.22 µM | Potency [8] | Potency [9] | activation [12] -7.45%
active: Potency [3] 1 µM

Cc1ccc(S(=O)(=O)Oc2cc(S(=O)(=O)O)cc3cc(S(=O)(=O)O)cc(N)c23)cc1
inactive: Potency [1] > 11.4 µM | activity change, negative = inhibition [2] 8.2% | activity change, negative = inhibition [4] 1.61% | activity, negative = inhibition [5] 11.7% | Potency [6] > 46 µM | Potency [7] > 9.22 µM | Potency [8] | Potency [9] | activation [12] -7.4%
active: Potency [3] 2 µM

N=c1nc(N)nc(N)n1-c1ccc(S(N)(=O)=O)cc1
inactive: Potency [1] > 11.4 µM | activity change, negative = inhibition [2] 4.82% | activity change, negative = inhibition [3] -3.8% [at 2.29 µM] | activity change, negative = inhibition [4] 9.5% | activity, negative = inhibition [5] 6.13% | Potency [6] > 46 µM | Potency [7] > 9.22 µM | Potency [8] | Potency [9] | activation [12] 8.62%

C[C@@H]1NCC[C@H](CC(=O)O)[C@H]1CC(=O)O
inactive: Potency [1] > 11.4 µM | activity change, negative = inhibition [2] 8.61% | Potency [3] | activity change, negative = inhibition [4] -12% | activity, negative = inhibition [5] 8.09% | Potency [6] > 46 µM | Potency [7] > 9.22 µM | Potency [8] | Potency [9] | activation [12] 3.32%

Reference: PubChem BioAssay (NCATS)
